The values below come from PMC7819943, “Rice protein-binding microarrays: a tool to detect cis-acting elements near promoter regions in rice”.

The full ranking holds about 39,000 sequences; the median of “fluorescence intensity (a.u.)” is about 4,300, and the highest 2% start at about 39,000. The sample as a whole holds a higher share of the highest values than the screen did.

The target in this assay is T1, OsSMF1 (Oryza sativa, UniProt Q6ZLB0 1-436).
T1 sequence: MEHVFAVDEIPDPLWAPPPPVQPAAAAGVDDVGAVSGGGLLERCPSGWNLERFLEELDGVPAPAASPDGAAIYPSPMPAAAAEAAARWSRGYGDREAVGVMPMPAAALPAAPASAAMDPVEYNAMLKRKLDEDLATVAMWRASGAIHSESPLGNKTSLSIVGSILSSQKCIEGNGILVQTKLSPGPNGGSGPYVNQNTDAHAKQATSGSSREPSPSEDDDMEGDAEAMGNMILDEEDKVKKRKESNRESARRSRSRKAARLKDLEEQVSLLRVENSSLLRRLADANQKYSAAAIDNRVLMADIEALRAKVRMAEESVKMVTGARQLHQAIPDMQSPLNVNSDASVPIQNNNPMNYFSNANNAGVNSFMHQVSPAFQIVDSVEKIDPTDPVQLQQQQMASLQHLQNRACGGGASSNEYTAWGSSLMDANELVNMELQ
As to the kind of experiment: protein-binding microarray (RPBM); PBS, 2% BSA, 51.3 ng/ul salmon testes DNA, 50 uM zinc acetate, 200 nM TF, 25 C, 1 h; high values mean tight binding. The following applies: protein: recombinant; tags: N-terminal polyhistidine and DsRed monomer fusion (pET32a); chain copies: 2; label: CyDye5-dUTP incorporated in the synthesized complementary strand; 3' TTTTT single-stranded linker to array surface; dsDNA, one strand shown. The essentials: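 Per-feature fluorescence intensity (arbitrary units), read on an Axon 4000B scanner, is the binding signal. Transcription factors carrying an N-terminal polyhistidine tag and DsRed fusion were expressed in E. coli BL21-CodonPlus and purified on Ni–NTA. A custom Agilent array, made double-stranded by primer extension with Cy5-dUTP and blocked with 2% BSA, was incubated with 200 nM protein in PBS, 2% BSA, salmon testes DNA and 50 µM zinc acetate at 25 °C for 1 h and then washed.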
As for “TTGACAATGTGGTGCTACAGTAAATATTTGATAATGATGGCGGAGTCACCTAGTGCAG”, the binding signal was 3330 fluorescence intensity (a.u.). Consider “TTACTGCTACCTCCACTTCATGTTATAAGTTGTTTTACCTCGGAGTCACCTAGTGCAG”, for which the binding signal was 3480 fluorescence intensity (a.u.). As for “GTATTGCTGCTGTGATGGAACAAGCTCAGCAGGGTGACATCGGAGTCACCTAGTGCAG”, the figure is 3290 fluorescence intensity (a.u.); as for “AGCGGTTTCGCTGACGTGGCGGTTAGGTGGCATTTGAATTCGGAGTCACCTAGTGCAG”, 23800 fluorescence intensity (a.u.); as for “CATCCCTGGTGCTCTTGGTCTCTTGGCAGCTGTGGAAGGACGGAGTCACCTAGTGCAG”, 43000 fluorescence intensity (a.u.).

As for “GAAGTGTCCATATTGAGTCATTTGTCCATTTGCCCAGGCACGGAGTCACCTAGTGCAG”, the binding signal is 4960 fluorescence intensity (a.u.).

Regarding “TGTCACGAAAATCTTAATATTCATTTGGAGAAAAGAACGGCGGAGTCACCTAGTGCAG”, the binding signal is 49000 fluorescence intensity (a.u.). With “GGCGGCCACGGGCTCCGGCGGAGGGCGGCGTGGTGGCGGCCGGAGTCACCTAGTGCAG” the figure was 14400 fluorescence intensity (a.u.). In the case of “CTAGGTCAACACCGCCATGTCAGCGCCACGTCAGCGAAACCGGAGTCACCTAGTGCAG”, the binding signal is 28700 fluorescence intensity (a.u.). As for “AAAACGACCGGTTTTGACGTAAATCCACAAGGCGTTATGACGGAGTCACCTAGTGCAG”, the figure is 58400 fluorescence intensity (a.u.). With “TTTCAATTATTTAGGTATTAACATTAACTACTTTACTAACCGGAGTCACCTAGTGCAG” the figure was 14800 fluorescence intensity (a.u.); with “AGGAAAGGTTAATTACGTACGTACACGGGAAGGAGTAACCCGGAGTCACCTAGTGCAG”, 3340 fluorescence intensity (a.u.). On to “ATACACACATATCCGCGCCATTATAAATTTGACAGCATTTCGGAGTCACCTAGTGCAG”, for which the binding signal is 3440 fluorescence intensity (a.u.). As for “CGCCTTCGTCCCATCTCGACCGTCCACGTGTGGCCCATCCCGGAGTCACCTAGTGCAG”, the figure is 8200 fluorescence intensity (a.u.); as for “TGCTGCTCTTGACACCACGTCGTTGCTGCCCTGCTTCCACCGGAGTCACCTAGTGCAG”, 3810 fluorescence intensity (a.u.). In the case of “TTTCGCCATTTCCGACAATGTACTTCACCACTGATCTGAACGGAGTCACCTAGTGCAG”, the binding signal is 64900 fluorescence intensity (a.u.). As for “GCGGAGCCGACGCGGCGGCGATGCTCGGCCGCGTGGCGGTCGGAGTCACCTAGTGCAG”, the figure is 3840 fluorescence intensity (a.u.); as for “TAGAATTTCTCTTCATATAATGCTACGTCATTGCTATATACGGAGTCACCTAGTGCAG”, 10300 fluorescence intensity (a.u.).

As for “TTAAGGTGTGTTTAGTTCCACGTCAAAATTAGAAGTTTGACGGAGTCACCTAGTGCAG”, the binding signal was 7090 fluorescence intensity (a.u.). For the sequence “CGCCGCGAAGGCGCGAAGCCCCGTCACCGCGCGCGCGCGCCGGAGTCACCTAGTGCAG”, the binding signal was 5540 fluorescence intensity (a.u.). As for “AAAATTCGAATCAGGCGGAGCCACCTCACCTCGCCGCGGCCGGAGTCACCTAGTGCAG”, the figure is 5020 fluorescence intensity (a.u.); as for “AGTCCAAGAGCGTGACGCATGTTCGGTACCACGCGCACAACGGAGTCACCTAGTGCAG”, 4740 fluorescence intensity (a.u.); as for “TAAGAAAACTACAGCTTTATTACTCAAACTTAATATTAACCGGAGTCACCTAGTGCAG”, 39800 fluorescence intensity (a.u.). With “AACTTCAATTTCAAATAACAGGGTCAAATAAACAAACCTACGGAGTCACCTAGTGCAG” the figure was 4590 fluorescence intensity (a.u.). With “AGGGAAAGATTCTAACAAATAAAGAAAAGAACAATGCAGCCGGAGTCACCTAGTGCAG” the figure was 3260 fluorescence intensity (a.u.); with “GCGAAAACCCTGCATAAACATAGGAAAACACCAAGTGGGTCGGAGTCACCTAGTGCAG”, 3560 fluorescence intensity (a.u.). “TTTAGAATACTGCTCATACGTCAGTAACAAAGTCACACGACGGAGTCACCTAGTGCAG”: the binding signal was 3880 fluorescence intensity (a.u.). As for “ATAATGCATTTAGTATTGCCACCCTGTACTAATAGATGTTCGGAGTCACCTAGTGCAG”, the figure is 3810 fluorescence intensity (a.u.); as for “GTTTTATTGTTGAATTTTATATATTGTCACGTCCCCTTTTCGGAGTCACCTAGTGCAG”, 4350 fluorescence intensity (a.u.). As for “AAATTATGTCATTTTGATCAACAGTTGGTACAGTAGTACACGGAGTCACCTAGTGCAG”, the binding signal was 48000 fluorescence intensity (a.u.). As for “TCTTGACATCCGGAATCATCACGCTCTTCCCAATCGAGGTCGGAGTCACCTAGTGCAG”, the figure is 3680 fluorescence intensity (a.u.). For “AGCAAAGCTGCCAGAGCACGGCACAGCACACAGGTGACGGCGGAGTCACCTAGTGCAG”, the binding signal was 3450 fluorescence intensity (a.u.).

With “TGTGCCCTCTCCGTTCGATCCAGGAAAATGATAGTGTGATCGGAGTCACCTAGTGCAG”, the binding signal is 50200 fluorescence intensity (a.u.). Turning to “TTTGATGGTGGTTTTGGCTGACGTGGCACCTACATGGCATCGGAGTCACCTAGTGCAG”, the binding signal is 42900 fluorescence intensity (a.u.). With “CAACAAATTTAAATTTATAGACGTCACCATACTGAAGGCGCGGAGTCACCTAGTGCAG” the figure was 5460 fluorescence intensity (a.u.).

Take “TGCAGATGGTGCTGTGAAAGCTCTTGAACAGCAGGAAGGTCGGAGTCACCTAGTGCAG”: the binding signal was 43400 fluorescence intensity (a.u.). As for “GCAACAGTGTTATGCAACAGTGTCATTCAGTCTCTACACACGGAGTCACCTAGTGCAG”, the figure is 32000 fluorescence intensity (a.u.); as for “AGACTGAAAGAGAGAGGAAGGAAGAGAGATGACGTGGCATCGGAGTCACCTAGTGCAG”, 35800 fluorescence intensity (a.u.); as for “CCACGCGCTCTATAAGTAGACGGCTCTTCGGCGCGTGTCACGGAGTCACCTAGTGCAG”, 3400 fluorescence intensity (a.u.). With “TATGTTCATTTCCTTATTTGCCTCTCGTCATGTCTCTTGACGGAGTCACCTAGTGCAG” the figure was 3420 fluorescence intensity (a.u.); with “AATAATTTTCTCATTTTCTTTAACAGAAGATGACAATGCACGGAGTCACCTAGTGCAG”, 34800 fluorescence intensity (a.u.); with “TTAGCTGGGATGAATTGGGAATGGCTGATGATTCATTGCTCGGAGTCACCTAGTGCAG”, 3790 fluorescence intensity (a.u.).
